Compound activity from PubChem.
MEKK3 PB1 HTS – MEKK3-MEK5 PB1 interaction, increase or decrease | bead-based flow cytometry, Alexa488-MEK5 binding to MEKK3; actives lie on both sides; 0 = blocked by unlabeled MEK5, 100 = vehicle | AID 1529 | actives 1.4% (n = 290,000) | Q99759 | binding response (% of control), % at 10 µM;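 active means binding response more than 3 SD above or below the average of its plate-row segment, actives on both sides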;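 further: Alexa488 bead fluorescence after subtracting the streptavidin-only scavenger bead signal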
GRK2 aptamer HTS – inhibitors of human GRK2 displacing RNA aptamer | AID 488847 | bead flow cytometry, FAM-aptamer displacement from GRK2 | inhibition of aptamer binding, % at 10 µM | actives 0.59% (n = 330,000);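 active means inhibition of aptamer binding above 40%, roughly 3 SD of noise, on plates passing a quality check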;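 further: median bead fluorescence of bound FAM aptamer so fluorescent compounds give negative values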
Target sequence (P25098 whole entry, looked up): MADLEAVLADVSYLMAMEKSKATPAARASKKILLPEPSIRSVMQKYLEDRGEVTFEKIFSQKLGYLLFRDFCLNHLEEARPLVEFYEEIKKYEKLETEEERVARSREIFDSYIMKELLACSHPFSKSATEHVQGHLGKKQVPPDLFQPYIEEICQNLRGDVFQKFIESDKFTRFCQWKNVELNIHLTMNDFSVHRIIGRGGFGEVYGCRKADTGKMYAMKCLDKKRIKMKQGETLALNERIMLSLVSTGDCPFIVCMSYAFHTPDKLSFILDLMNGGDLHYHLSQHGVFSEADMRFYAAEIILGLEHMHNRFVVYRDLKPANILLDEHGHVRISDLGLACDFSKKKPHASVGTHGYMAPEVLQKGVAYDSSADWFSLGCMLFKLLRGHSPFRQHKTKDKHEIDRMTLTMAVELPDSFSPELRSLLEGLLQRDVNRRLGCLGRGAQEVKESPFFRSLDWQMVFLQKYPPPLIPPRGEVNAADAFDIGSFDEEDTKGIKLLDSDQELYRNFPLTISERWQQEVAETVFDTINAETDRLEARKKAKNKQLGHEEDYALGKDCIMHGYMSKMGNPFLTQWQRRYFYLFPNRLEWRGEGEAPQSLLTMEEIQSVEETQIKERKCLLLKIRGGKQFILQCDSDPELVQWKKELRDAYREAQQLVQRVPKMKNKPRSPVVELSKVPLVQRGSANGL
MEKK2wt PB1 HTS – raises or lowers MEK5 binding to wildtype human MEKK2 PB1 domain; Q9Y2U5; bead flow cytometry, Alexa488-MEK5 binding to MEKK2 WT; actives lie on both sides; binding response (% of control), % at 10 µM; actives 1.1% (n = 290,000); AID 1531; in the data active means binding response below about 67% or above about 130%
MEKK2 mut-MEK5 – signal of MEK5 binding to mutant human MEKK2 PB1 domain; bead flow cytometry, Alexa488-MEK5 binding to MEKK2 mutant; percent response, % at 10 µM; actives 0.35% (n = 290,000); AID 1530; in the data active means percent response above about 24%, passing the limit was not always enough
GRK2 inh confirm – human GRK2 inhibition confirmation, cherry pick 1. shares compounds with GRK2 aptamer HTS. AID 504451. actives 4% (n = 2,000). bead-bound GRK2, FAM-aptamer displacement, flow cytometry. aptamer displacement, % at 10 µM;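 active means aptamer displacement above 40%, near three times the noise of non-fluorescent compounds, on plates passing quality checks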;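 further: negative values mostly reflect intrinsic compound fluorescence rather than true enhancement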
Aptamer quench – fluorescent aptamer quenching in GRK2 counter-screen dose response; shares compounds with GRK2 aptamer HTS; Fluorescent RNA aptamer beads, flow cytometry; active compounds read high; fluorescence change (kMESF span), kMESF (no concentration beside the values); 110 tested, under 10 active;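 active means compounds whose bead fluorescence drops by more than 37 kMESF across the dose range, marking them as dye quenchers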
FAM quench CP1 – aptamer fluorescence quenching in GRK2 counter-screen | fluorescence response (% of DMSO), % at 10 µM | 2,000 tested, under 10 active | Carboxyfluorescein RNA aptamer on beads, flow cytometry quenching; active compounds read low | shares compounds with GRK2 aptamer HTS;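 active means compounds that quench the bead-bound fluorescent RNA probe, cutting fluorescence to under half of the solvent control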;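 further: counterscreen run without GRK2 so only probe quenching by compound is measured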
GRK2 confirm 2 – human GRK2 inhibition confirmation, cherry pick 2. shares compounds with GRK2 aptamer HTS. bead-bound GRK2, FAM-aptamer displacement, flow cytometry. inhibition of aptamer binding, % at 10 µM. 360 tested, under 10 active;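 active means inhibition of aptamer binding above 40%, about triple the noise seen with nonglowing compounds, on plates passing quality control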;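 further: negative values mostly come from compounds that fluoresce themselves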
Aptamer quench 2 – aptamer fluorescence quenching in GRK2 counter-screen dose response; shares compounds with GRK2 aptamer HTS; Streptavidin beads, FAM-RNA aptamer fluorescence quenching, flow cytometry; 25 tested, under 10 active; change in fluorescence (kMESF span), kMESF (no concentration beside the values); AID 504819;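 active means compounds quenching the bead-bound labeled aptamer, with fluorescence dropping by more than 37 kMESF over the dose range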
FAM quench SP – counter-screen for GRK2 binding hits: quenchers of fluorescent RNA aptamer | shares compounds with GRK2 aptamer HTS | carboxyfluorescein RNA aptamer beads, flow cytometry quenching; active compounds read low | fluorescence response vs DMSO, % at 10 µM | 360 tested, under 10 active;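 active means response vs DMSO under 50%, meaning signal dropped by over half, treated as fluorescence quencher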;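 further: labelled aptamer on streptavidin beads without GRK2 as a quench counter-screen; 100% = bead fluorescence of DMSO wells and lower means quenching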
* = called active by the depositor; · = not tested or not shown. Rows were chosen to be rich in hits. Some 2.5% of all compounds tested hit in one or more screens of this group.

SMILES	MEKK3 PB1 HTS	GRK2 aptamer HTS	MEKK2wt PB1 HTS	MEKK2 mut-MEK5	GRK2 inh confirm	FAM quench CP1	others
CC(C)N(C(=O)[C@H]1C[C@H](CC(=O)NC(C)(C)C)C(=O)N2CCc3c([nH]c4cc(CCC(=O)N(C)C)ccc34)[C@]12C)C(C)C	·	3	·	·	·	·
CN(C)CCCN(C(=O)c1ccc(N2C(=O)CCC2=O)cc1)c1nc2c(F)cccc2s1	105	0	102	-3	·	·
O=C(O)c1cccc(-n2cccc2/C=C/[N+](=O)[O-])c1	97	51*	98	-6	30	99
C#CCn1c(=O)cc(C)c2ccccc21	103	47*	103	1	2	102
CCCCC(=O)Nc1nnn(CCC)n1	104	11	104	7	·	·
CCOC(=O)Cn1c(=NC(=O)C2COc3ccccc3O2)sc2cc(S(N)(=O)=O)ccc21 (stereo not drawn)	106	1	109	-1	·	·
CCn1cc(C(=O)NCC(OC)OC)c(=O)c2cc(S(=O)(=O)N3CCOCC3)ccc21	101	45*	101	3	0	98
COc1ccc(S(=O)(=O)Nc2ccc3c(c2)n(C)c(=O)n3C)cc1	101	19	104	2	1	67
CCOC(=O)N1CCN(C(=O)/C(=C/c2cccs2)NC(=O)c2cccs2)CC1	101	0	89	-14	·	·
Cc1ccc(S(=O)(=O)Cc2ccc(C(=O)O)o2)cc1	98	67*	97	1	64*	95	Aptamer quench=2.1
COc1ccc(-c2cc3cc4c(cc3cn2)OCO4)cc1	·	41*	·	·	·	·	GRK2 confirm 2=10;FAM quench SP=112
Cc1ccccc1NC(=O)CN1C(=O)N/C(=C\c2ccc(N3CCOCC3)c(F)c2)C1=O	100	1	93	-8	-1	98
O=C(Oc1c(CN2CCOCC2)cc(Cl)c2cccnc12)c1ccccc1Br	99	1	99	-1	·	·
COC(=O)c1ccc(CN2CCCC(C(=O)c3cc(F)ccc3OC)C2)cc1 (stereo not drawn)	106	1	107	8	·	·
CCOC(=O)COc1ccc2c(=O)c(-c3ccccc3)coc2c1	91	1	103	0	·	·
CC(=O)Nc1ccc(N(C)C)cc1[N+](=O)[O-]	96	41*	88	0	79*	100	Aptamer quench=-1.5
Cc1oc(-c2ccccc2F)nc1CN1CCC(C(=O)NC2CCCc3ccccc32)CC1 (stereo not drawn)	95	0	99	-3	-1	94
COc1cccc(NC(=O)c2cccc(C(=O)Nc3cccc(OC)c3)c2)c1	102	3	106	5	·	·
Cc1ccc(-n2nc3c(N4CCC(C(=O)N5CCN(C)CC5)CC4)nnc(C)c3c2C)cc1	99	2	101	-13	·	·
C/C(Cc1ccccc1)=N\NC(=O)CNC(=O)c1ccc(Br)cc1	102	78*	96	-2	-13	89
CC1Sc2ccc(S(=O)(=O)CCC(=O)Nc3cc(F)ccc3F)cc2NC1=O (stereo not drawn)	101	0	102	1	·	·	GRK2 confirm 2=-2;FAM quench SP=102
Cc1ccc(C2C3=C(CCCC3=O)Nc3nc(SCC(=O)NCc4ccco4)[nH]c(=O)c32)cc1 (stereo not drawn)	102	2	100	4	·	·	GRK2 confirm 2=14;FAM quench SP=101
CCNc1c(NS(=O)(=O)c2ccc(OC)c(Cl)c2)c(=O)oc2ccccc12	101	69*	104	4	5	101
O=C(O)c1ccccc1-c1ccc(/C=c2\sc3nc4cc(Br)cnc4n3c2=O)o1	·	99*	·	·	90*	89	Aptamer quench=16
COc1cc2cc(CCOC(=O)N3CCCCC3)oc(=O)c2cc1OC	·	42*	·	·	-2	98
SMILES	MEKK3 PB1 HTS	GRK2 aptamer HTS	MEKK2wt PB1 HTS	MEKK2 mut-MEK5	GRK2 inh confirm	FAM quench CP1	others
Cc1ccc(C(=O)Nc2cccc(-c3ccc(N4CCOCC4)nn3)c2)cc1	·	2	·	·	1	102
COC(=O)c1ccccc1Nc1ccccc1	96	54*	100	1	-3	97
CCOC(=O)CSc1nnc(CSc2nc3sc4c(c3c(=O)[nH]2)CCC4)n1C	99	67*	96	0	1	101
CN(C(=O)c1ccc(N2CCCCC2)c([N+](=O)[O-])c1)C1CCS(=O)(=O)C1 (stereo not drawn)	·	21	·	·	-3	105
CCOC(=O)c1cc(CC)sc1NC(=O)c1ccc(N2C(=O)CCC2=O)cc1	102	0	101	-3	·	·
O=C1CC(=O)NC(SCC(=O)Nc2ccccc2[N+](=O)[O-])=N1	104	43*	103	6	·	107
COc1ccc(NC(=O)CSc2nc3ccccc3c3nc4ccccc4n23)cc1	93	0	99	-2	-3	105
C=CCN(CC=C)C(=O)c1ccc2nc(Cc3ccc(OC)c(OC)c3)oc2c1	95	41*	104	0	2	100
CN(C)c1ccc2c3c(ccc(N(C)C)c13)COC2	104	31	109	5	·	·
COc1ccc(-c2noc3c2-c2nc(C(C)C)sc2CC3)cc1	103	0	104	5	·	·
Cc1cc(C)c(OCC(=O)N2CCN(c3ncc(C(F)(F)F)cc3Cl)CC2)c(C)c1	103	80*	110	2	·	·	GRK2 confirm 2=19;FAM quench SP=100
Cc1ccc(N(CC(=O)NCc2ccc3c(c2)OCO3)C(=O)CCC(=O)Nc2ccccn2)cc1	101	1	95	-5	·	·
O=C1/C(=C/C=C/c2ccco2)SC(=S)N1NS(=O)(=O)c1ccccc1	100	95*	95	1	9	96
O=C(CCS(=O)(=O)c1ccccc1)Nc1nnc(C(F)(F)F)s1	99	25	97	4	9	102
COc1ccc(Cl)cc1N(CC(=O)Nc1ccccc1C(=O)NCc1ccco1)S(C)(=O)=O	103	20	109	4	0	101
O=C(O)C1CCCN(S(=O)(=O)c2ccccc2)C1 (stereo not drawn)	101	4	101	-4	·	·
COc1ccc(-n2nc(C(=O)NCC(=O)NCCN(C)C)c3ccccc3c2=O)cc1	101	23	106	5	3	93
